# High-throughput results from PubChem.
# FXN GAA850 act = FXN promoter activators, primary screen, cell-based, luciferase luminescence, HEK293 lucGAA850 | HEK293 lucGAA850 FXN promoter luciferase reporter, 24 h; percent of 10 µM SAHA response | hit rate 0.56% among 360,000 | activation, % at 6 µM;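 active means activation above the average of all compounds screened plus 3 SD, cutoff fixed separately per campaign, cut at about 7.5% in these data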;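 further: 0% = DMSO wells and 100% = 10 µM SAHA wells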
# HSP90 inh = HSP90 inhibitors, primary screen, cell lysate, luminescence | inhibition, % at 5.6 µM | hit rate 0.91% among 290,000 | Rabbit reticulocyte lysate, luciferase refolding luminescence, 3 h | AID 1789, 2009;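 active means inhibition above the screen-wide mean plus 3 SD, computed separately per campaign, cut at about 16% in these data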;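 further: 0% = DMSO wells and 100% = 60 µM geldanamycin wells; inhibitors lower the luminescence because luciferase stays unfolded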
# HSF1 inhib = HSF1 inhibitors in luciferase reporter cells, primary screen, cell-based, NIH3T3, luminescence; NIH3T3-HGL HSE-luciferase, MG132-induced, luminescence 8 h; stronger effect = lower value; hit rate 0.77% among 300,000; activity change, negative = inhibition, % at 7.5 µM (by protocol); AID 2098, 2009;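 active means more than half of replicate wells show activity change below -50%, luminescence cut by over half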;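 further: luciferase reports HSF-1 transcriptional activity via heat shock element; 0% = median of DMSO wells and -100% = zero luminescence signal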
# NR0B1 inh = DAX1 (NR0B1) inhibitors, primary screen, cell-based, HEK293, Gal4-DAX1, luciferase luminescence; Nuclear receptor subfamily 0 group B member 1 (Homo sapiens), P51843; HEK293 Gal4-DAX1 luciferase reporter; inhibition, % at 6.75 µM; hit rate 0.99% among 340,000; AID 504766, 2011;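 active means inhibition above the mean over all tested compounds plus 3 SD, cut at about 4.2% in these data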;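 further: 0% = DAX1-transfected cells with DMSO and 100% = empty-vector control cells with DMSO; inhibition shows as a rise in luminescence from relieved DAX1 repression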
# Target sequence (P51843 207-470 limits assumed): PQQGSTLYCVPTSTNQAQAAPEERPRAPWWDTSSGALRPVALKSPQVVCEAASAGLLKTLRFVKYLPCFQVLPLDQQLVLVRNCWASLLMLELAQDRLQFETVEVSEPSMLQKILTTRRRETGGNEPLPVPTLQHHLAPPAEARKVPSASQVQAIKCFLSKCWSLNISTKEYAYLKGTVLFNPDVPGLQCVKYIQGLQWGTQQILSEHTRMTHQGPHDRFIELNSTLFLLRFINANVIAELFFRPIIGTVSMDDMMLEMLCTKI
# HSF-1 act = HSF-1 activators, primary screen, NIH3T3-HGL cells, MG132 stress, luminescence, single point. NIH3T3-HGL HSF-1 luciferase reporter, 8 h; 100% = twice DMSO control signal. activation, % at 9 µM. hit rate 1.7% among 300,000;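 active means mean replicate activation of at least 50% with a set share of replicates each reaching 50%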;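 further: 0% = median of the neutral control wells and 100% = twice that signal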
# AHR act = AHR activators, primary screen, cell-based, luminescence, luciferase reporter, human | Aryl hydrocarbon receptor (Homo sapiens), P35869 | AHR-responsive luciferase reporter cells | activation, % at 5 µM | hit rate 2.5% among 320,000 | AID 2796, 2010; in the data active means activation above about 47%;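 further: 0% = vehicle wells and 100% = reference agonist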
# An asterisk follows results filed as active; / = not tested or not shown. Compounds with a hit are over-represented: about 5.9% of the library has one in this group of screens.
SMILES,FXN GAA850 act,HSP90 inh,HSF1 inhib,NR0B1 inh,HSF-1 act,AHR act
Cc1nc(Nc2cccc(F)c2)c2oc3ccccc3c2n1,3.5,0.1,10.0,-0.3,18.4,48.8*
COc1ccc(C(=O)Nc2cccc(NC(C)=O)c2)cc1,1.1,/,/,/,/,/
N=C1C(=O)OCC1c1ccccc1NC(=O)c1ccc(F)cc1 (stereo not given),1.2,-1.2,-2.2,1.0,-0.3,6.2
O=C(Nc1ccc(-c2cnco2)cc1)c1ccc(Cl)cc1,1.2,1.8,/,/,/,-5.8
CC(=O)N(C(C)=O)c1ccc2c(c1)OCCO2,0.6,/,/,1.0,/,/
C=CCOC(=O)C1=C(C)NC(SCC(=O)Nc2ccccc2)=C(C#N)C1c1ccco1 (stereo not given),0.7,0.7,3.4,-0.8,12.2,6.0
Cc1ccc2c(c1)sc[n+]2Cc1ccccc1,10.2*,0.0,-6.2,2.3,6.6,22.3
CCn1c(CNc2ccc(Cl)cc2)nnc1SCc1ccc(C)cc1,0.2,-3.1,-1.3,-0.7,-11.0,50.5*
COc1ccc(N(CC(=O)N2CCc3ccccc32)S(=O)(=O)c2c(C)noc2C)cc1,2.1,-2.4,33.7,0.9,77.0*,2.3
Cc1ccc(N2C(=O)C3C4C=CC(CNC(=S)Nc5ccc(Cl)cc5)(O4)C3C2=O)cc1 (stereo not given),-3.5,-2.1,28.9,-1.2,55.4*,1.4
Cc1[nH]c2ccccc2c1-c1csc(NC(=O)CN2CCOCC2)n1,0.9,1.3,1.3,0.1,-0.4,70.5*
Cc1ccc2oc(-c3cccc(NC(=O)C4CCCO4)c3)nc2c1 (stereo not given),2.5,9.1,5.2,1.0,13.7,71.9*
Cc1ccc(NC(=O)Cc2nc(CSc3nnc(-c4ccc5c(c4)OCO5)o3)cs2)cc1,1.1,-2.8,13.0,-0.6,27.5,50.3*
O=C(Cc1ccccc1[N+](=O)[O-])NNC(=O)c1cccs1,-0.9,/,/,0.8,/,3.1
CCCCn1c(NC(=O)c2ccco2)c(S(=O)(=O)c2ccc(C)cc2)c2nc3ccccc3nc21,2.4,7.1,58.5,0.3,137.2*,/
COc1cc(OC)c(NC(=O)c2cncn2-c2ccc(F)cc2)cc1Cl,-0.5,2.2,11.1,-0.5,13.9,65.0*
COc1cc(C2(c3ccc(O)c(OC)c3)C(=O)Nc3c(C)cc(Br)cc32)ccc1O,2.2,/,-2.1,0.6,7.6,-1.8
O=C(N/N=C\c1ccc(Cl)cc1Cl)c1sccc1-n1cccc1,2.3,-1.7,21.4,1.5,41.2,18.6
COc1cc(CNc2ccc3[nH]c(=O)[nH]c3c2)ccc1OCc1ccccc1C,2.3,10.3,6.5,0.5,17.0,0.9
O=C1N=c2ccccc2=C1c1sc(=S)n(Cc2ccccc2Cl)c1O,1.9,-3.6,-8.2,-0.2,-24.0,8.4
Cn1cc(S(=O)(=O)N2CCCC2)cc1C(=O)NCc1ccc(Cl)cc1,-0.5,3.0,-3.1,-0.5,0.9,0.4
O=C(NCc1ccccc1Cl)c1ccc2sc([C@@H]3O[C@H](CO)[C@H](O)[C@H](O)[C@H]3O)nc2c1,0.5,/,/,/,/,/
COc1ccc2nc(NC(=O)C3CC(=O)N(c4ccccc4)C3)sc2c1 (stereo not given),-0.1,-2.0,-1.3,0.1,-2.0,5.0
Clc1cccc(CN2CCSCC2)c1Cl,-0.9,2.3,-13.5,-0.2,-8.2,/
Cc1ccc(CN2CC(C(=O)NCC(=O)Nc3c(C)cccc3C)CC2=O)cc1 (stereo not given),-1.2,/,-2.1,1.1,5.7,-1.5
SMILES,FXN GAA850 act,HSP90 inh,HSF1 inhib,NR0B1 inh,HSF-1 act,AHR act
CN(c1ccccc1C(=O)Nc1ccc2c(c1)OCO2)S(C)(=O)=O,2.9,-1.3,0.3,2.7,-1.9,7.6
Cc1ccc(-c2nc3ncccc3o2)cc1N,5.3,-1.1,13.5,0.0,24.0,67.4*
COc1ccc(-c2n[nH]c(=S)n2/N=C/c2cccn2C)cc1,0.5,-0.2,-1.6,0.8,2.8,69.7*
Cc1ccc(/C(N)=N/OC(=O)c2ccc(Cl)cc2Cl)cc1,-5.2,6.9,-22.7,4.7*,-28.1,32.3
CCOC(=O)C1CCCN(C(=O)Cc2ccc(OC)c(OC)c2)CC1 (stereo not given),0.6,/,/,/,/,/
CN(C)C(=S)SCC(=O)Nc1ccc(Cl)cc1Cl,5.5,1.3,27.8,0.8,61.4*,1.1
CC1(C)COC(/C=C/c2ccc([N+](=O)[O-])cc2)=N1,2.9,2.8,77.9,-1.5,118.1*,50.5*
CCN(CC(=O)NCc1ccc2c(c1)OCO2)S(=O)(=O)c1ccc(F)cc1,-1.1,-4.9,-2.3,-1.6,-14.6,1.4
Cc1ccccc1S(=O)(=O)Nc1nc2ccccc2nc1N1CCc2ccccc2C1,5.1,-3.3,41.8,-0.3,71.2*,45.7
CCCc1[nH]nc2c1C(c1cccc(OC)c1)C(C#N)=C(N)O2 (stereo not given),-4.1,-5.1,-6.7,0.7,6.9,-0.5
Cc1ccc(-n2cnc3sc(C)c(C)c3c2=O)cc1,2.0,-1.4,22.5,0.1,59.5*,-0.5
CCCN(CCC)c1ccc(/C=C/c2ccc3cc(OCC)ccc3n2)cc1,-0.1,4.6,1.2,0.2,-11.9,2.9
CCn1c(=O)cc(OCC(=O)N2CCN(c3ccc(F)cc3)CC2)c2ccccc21,-1.8,-2.4,9.4,2.0,22.6,54.0*
C=CCn1c(N)cc(=O)nc1SCC(=O)Nc1ccc(C(=O)OC)cc1,0.2,1.8,1.2,0.4,5.8,0.1
CCc1cc(C(c2ccc(F)cc2)N2CCOCC2)c(NC(=O)c2ccccc2)s1 (stereo not given),1.4,1.9,34.8,0.9,63.1*,1.8
N#Cc1ccccc1NC(=O)CN1C(=O)NC2(CCCC2)C1=O,0.8,-4.5,-2.3,4.7*,13.6,18.4
COc1cc(C(=O)N2CCSCC2)ccc1OC1CCN(C(C)=O)CC1,-1.8,-2.4,-54.9*,0.1,-65.5,-2.6
COc1cccc(-c2nnc3sc(-c4ccco4)nn23)c1,2.6,4.7,2.1,4.2*,18.8,-8.3
C=CC(=O)Nc1cccc(Oc2cc(Cl)nc3[nH]ccc23)c1,-5.6,/,/,-1.4,/,-0.8
O=C(CCC1CCN(C(=O)C2CC=CCC2)CC1)Nc1ccccc1 (stereo not given),0.2,/,/,-1.3,/,/
Cc1c(/C=N/NC(=O)c2ccc(Br)o2)cnn1C,1.4,0.2,21.2,/,60.8*,13.9
NS(=O)(=O)c1ccc(NS(=O)(=O)c2ccc(C3CNC(=O)C3)cc2)cc1 (stereo not given),-0.2,0.8,-6.3,0.3,10.4,0.5
